Assay results reported in PubChem BioAssay (NCATS).
The source made the active and inactive calls. Where a call stands in place of a potency, no number is given. Calls follow the shape of the dose curve; as a rule, active = well fitted inhibition curve with a large enough effect; inconclusive = small, poorly fitted or top-dose-only effect; inactive = no such curve, though single readings can be large or run the other way.

Assay: qHTS assay for measurement of the activity of small molecule inhibitors on Zika virus induced Caspase-3 activity in human astrocytoma cells (AID 1224859)
Details: SNB-19 ZIKV-induced caspase-3/7, luminescence, 6 h; series mostly up to 45.7 µM
Source text: National Center for Advancing Translational Sciences [NCATS]
Johns Hopkins University School of Medicine
Increase in the Caspase-3 activity indicates an activation of apoptosis cell death pathway caused by Zika virus infection in certain types of neuronal cells including human neural progenitor cells (hNPCs), astrocytes, and astrocytoma cell line (SNB-19). This cell-based caspase-3 activity assay measures the increased caspase-3 activity in the astrocytoma cell line (SNB-19) after a 6-hour Zika virus infection with a luminescence readout. A decrease in the luminescence signal in this assay by small molecule treatment indicates an inhibitory effect of that small molecule on the Zika virus induced caspase-3 activity that may correlate with its effect on reduction of Zika virus caused cell death.
The medium for SNB-19 cells is composed of RPMI 1640 (ATCC, Cat.# 30-2001), 10% fetal bovine serum (FBS) (GE healthcare Life Sciences, Cat.# SH30071.03), and 1% Pen/Strep (Gibco, Cat.# 15140-122). A Caspase-Glo 3/7 assay kit (catalog number G8092; Promega, Madison, WI) was used to detect caspase-3 activity induced by Zika virus infection in human cells. The reagent mixture was reconstituted as described in the protocol from the manufacturer. Polystyrene tissue culture treated and PDL coated white plates were obtained from Greiner Bio-One (Monroe, NC). Cells were seeded in 384- or 1536-well assay plates and cultured at 37 C with 5% CO2 for 16 to 20 hours. The typical cell seeding density in the 1536-well plate assay is 250 cells/well in 3ul medium for SNB-19 cells in tissue culture treated plates. Compounds were added to cells and incubated for one hour before addition of ZIKV solution to cells (2 FFU/cell). After incubation at 37 C with 5% CO2 for 6 hours, the reagent mixture of Caspase-Glo 3/7 assay kit was added to each well, followed by incubation at room temperature for 30 minutes. The luminescence intensity of the assay plates was measured using a ViewLux plate reader (PerkinElmer). Data were normalized by using the cell-containing wells without ZIKV as a negative control (0% induction of caspase 3/7 activity) and wells containing ZIKV infected cells (Caspase-3 activity induced) as a positive control (100% induction of caspase 3 activity). The percentage inhibitions of the increased Caspase-3 activity by small molecule inhibitors were then calculated.
Potency is read from the fitted curve at half-maximal effect.

| SMILES | Potency |
| --- | --- |
| CNCCc1c[nH]c2ccc(O)cc12 | inactive |
| Cn1cnc(CCN)c1 | inactive |
| CC(C)(C)NC[C@H](O)c1ccc(O)cc1Cl | inactive |
| O=C(O)COc1ccccc1 | inactive |
| CC(=O)O[C@@]12CO[C@H]1C[C@H](O)[C@@]1(C)C(=O)[C@H](O)C3=C(C)[C@@H](O)C[C@@](O)([C@@H](OC(=O)c4ccccc4)[C@@H]21)C3(C)C | inactive |
| CNCCc1ccc(O)c(O)c1 | inactive |
| CC[N+]1(CCOC(=O)C(O)(c2ccccc2)c2ccccc2)CCCCC1 | inactive |
| C=CCN1CC[C@]23CCCCC2[C@H]1Cc1ccc(O)cc13 (stereo not given in full) | inactive |
| CC(C)N(CCNC(=O)CN1CCCC1=O)C(C)C | inactive |
| O=S(=O)(F)Cc1ccccc1 | inactive |
| O=S(=O)(CC1CS1)c1ccc(Oc2ccccc2)cc1 (stereo not given) | inactive |
| O=C(NCC1CCOCC1)c1cnc(Nc2ccc(Cl)cc2Cl)nc1C(F)(F)F | 8.33 µM (active) |
| O=C(O)COc1nc(Cl)c(Cl)cc1Cl | inactive |
| C=CC(=O)NCNC(=O)C=C | inactive |
| C[C@@H]1CC[C@H]2[C@@H](C)C(=O)O[C@@H]3O[C@@]4(C)CC[C@H]1[C@]32OO4 | inactive |
| NC1=NC(=O)N2CC12 (stereo not given) | inactive |
| O=C1CCCN1CC#CCN1CCCC1 | inactive |
| C[C@@H]1O[C@H](C[N+](C)(C)C)C[C@H]1O | inactive |
| CS(=O)(=O)c1ccc(C(=O)C2C(=O)CCCC2=O)c([N+](=O)[O-])c1 | inactive |
| Nc1ccc([N+](=O)[O-])cc1 | inactive |

| SMILES | Potency |
| --- | --- |
| O=C1C=CC[C@@H]2[C@H]3CCCN4CCC[C@@H](CN12)[C@@H]34 | 3.32 µM (active) |
| ClC1=C(Cl)[C@]2(Cl)[C@@H]3[C@@H]4C[C@@H]([C@H]5O[C@@H]45)[C@@H]3[C@@]1(Cl)C2(Cl)Cl | inactive |
| C[C@@H]1O[C@@H](O[C@@H]2C=C3CC[C@@H]4[C@@H](CC[C@]5(C)[C@H](c6ccc(=O)oc6)CC[C@@]45O)[C@@]3(C)CC2)[C@H](O)[C@H](O)[C@H]1O | inactive |
| COCC1(CO)C(=O)C2CCN1CC2 (stereo not given) | inactive |
| NC(N)=NOCCC(N)C(=O)O (stereo not given) | inactive |
| CC(C)NCC(O)c1ccc([N+](=O)[O-])cc1 (stereo not given) | inactive |
| C[C@@H]1[C@H](O)[C@@H](C)C=CC=CCCC=CC=CC=CC=C[C@H](O[C@H]2O[C@@H](C)[C@H](O)[C@@H](N)[C@@H]2O)CC2O[C@](O)(C[C@@H](O)[C@H](O)CC[C@@H](O)C[C@@H](O)C[C@@H](O)CC(=O)O[C@H]1C)C[C@H](O)[C@H]2C(=O)O | inactive |
| S=C(NC1CCCCC1)N1CCC(c2cnc[nH]2)CC1 | inactive |
| CCOP(=O)(OCC)C(C)NC(=O)N(CCCl)N=O (stereo not given) | inactive |
| CC1=C(O)C(=O)C=C2C1=CC=C1[C@@]2(C)CC[C@@]2(C)[C@@H]3C[C@](C)(C(=O)O)CC[C@]3(C)CC[C@]12C | inactive |
| COc1ccc(C(c2ccc(OC)cc2)C(Cl)(Cl)Cl)cc1 | inactive |
| CC[C@H]1C=CC=CC[C@@H](C)[C@H](O)[C@@](C)(O)C(=O)[C@@H](C)[C@H](O)[C@@H](C)C(=O)[C@@H](C)[C@H](O)[C@@H](C)C=CC(=O)O[C@@H]2[C@@H](C)[C@H](CC1)O[C@]1(CC[C@H](C)[C@H](C[C@@H](C)O)O1)[C@H]2C | inactive |
| NC1CC1c1ccccc1 (stereo not given) | inactive |
| C1CCC(NC2CCCCC2)CC1 | inactive |
| CC(=O)OCC1=C(C(=O)O)N2C(=O)[C@@H](N)[C@@H]2SC1 | inactive |
| CC(C)[C@]12O[C@@H]1[C@@H]1O[C@]13[C@]1(O[C@H]1C[C@@H]1C4=C(CC[C@@]13C)C(=O)OC4)[C@H]2O | inactive |
| O=C(Oc1ccc([N+](=O)[O-])cc1)N1CCC(C(O)(c2ccc3c(c2)OCO3)c2ccc3c(c2)OCO3)CC1 | inactive |
| N=c1c2c(-c3ccccc3)c(-c3ccccc3)n(Cc3ccccc3)c2ncn1C1CCC(O)CC1 (stereo not given) | inactive |
| COCCOCCO | inactive |
| CCO/N=C(\CC)C1=C(O)CC(c2c(C)cc(C)cc2C)CC1=O (stereo not given) | inactive |
